According to PubChem BioAssay AID1159580 (chemical genetic matrix, 2015):
Where “and” joins values, the source holds several entries; their conditions need not be identical. Equal values may be shown once. About 2,000 (36%) of roughly 5,500 compounds were called active. Another 18% or so got no clear call; they are omitted. Cut-off read from the data, not from the text of the source: active = normalized growth mostly below about 0.91 (no sharp cut-off); inconclusive = no clear call, values can overlap the other calls; inactive = mostly above about 0.92. Some of the results follow.

Experiment: chemical genetic growth profiling, strain panel (AID 1159580);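 note: tested at 20 µM; growth read once vehicle control cultures reached saturation at 30 °C; 1 = growth at the plate median or of vehicle wells; lower values mean less growth of the strain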
Conditions: S. cerevisiae deletion strains, growth OD

Measured: normalized growth

O=C(/C=C/C=C/c1ccc2c(c1)OCO2)N1CCCCC1
inactive: locus YAL013W, strain DEP1, stronger effect = lower value 0.962 | locus YAL021C, strain ccr4, stronger effect = lower value 0.965 | locus YAL030W, strain snc1, stronger effect = lower value 0.959 | locus YBL061C, strain skt5, stronger effect = lower value 0.949 | locus YBR021W, strain FUR4, stronger effect = lower value 0.893 | locus YBR023C, strain chs3, stronger effect = lower value 0.92 | locus YBR171W, strain sec66, stronger effect = lower value 0.91 | locus YBR229C, strain ROT2, stronger effect = lower value 0.969 | locus YBR231C, strain swc5, stronger effect = lower value 0.951 | locus YBR279W, strain paf1, stronger effect = lower value 0.952 | locus YCL016C, strain dcc1, stronger effect = lower value 0.915 | locus YCL029C, strain bik1, stronger effect = lower value 0.954 | locus YCL061C, strain MRC1, stronger effect = lower value 0.943 | locus YCR088W, strain abp1, stronger effect = lower value 0.945 | locus YDL005C, strain med2, stronger effect = lower value 0.975 | locus YDL035C, strain GPR1, stronger effect = lower value 0.922 | locus YDL040C, strain nat1, stronger effect = lower value 0.966 | locus YDL074C, strain BRE1, stronger effect = lower value 0.835 | locus YDL101C, strain DUN1, stronger effect = lower value 0.969 | locus YDL134C, strain PPH21, stronger effect = lower value 0.944 | locus YDL185W, strain tfp1, stronger effect = lower value 0.94 | locus YDL192W, strain arf1, stronger effect = lower value 0.939 | locus YDR001C, strain nth1, stronger effect = lower value 0.936 | locus YDR069C, strain doa4, stronger effect = lower value 0.998 | locus YDR101C, strain arx1, stronger effect = lower value 0.931 | locus YDR150W, strain NUM1, stronger effect = lower value 0.986 | locus YDR159W, strain sac3, stronger effect = lower value 0.955 | locus YDR162C, strain NBP2, stronger effect = lower value 0.93 | locus YDR297W, strain sur2, stronger effect = lower value 0.965 | locus YDR334W, strain swr1, stronger effect = lower value 0.968 | locus YDR335W, strain msn5, stronger effect = lower value 0.96 | locus YDR388W, stronger effect = lower value 0.931 | locus YEL003W, strain gim4, stronger effect = lower value 0.94 | locus YEL037C, strain rad23, stronger effect = lower value 0.946 | locus YEL061C, strain CIN8 (second series), stronger effect = lower value 0.969 | locus YEL061C, strain CIN8, stronger effect = lower value 0.971 | locus YER016W, strain bim1, stronger effect = lower value 0.948 | locus YER110C, stronger effect = lower value 0.951 | locus YER111C, strain swi4, stronger effect = lower value 0.986 | locus YER155C, strain BEM2, stronger effect = lower value 0.963 | locus YER167W, strain BCK2, stronger effect = lower value 0.907 | locus YFR010W, strain ubp6, stronger effect = lower value 0.974 | locus YGL078C, strain dbp3, stronger effect = lower value 0.957 | locus YGL167C, strain pmr1, stronger effect = lower value 0.945 | locus YGL173C, strain kem1, stronger effect = lower value 0.926 | locus YGL227W, strain vid30, stronger effect = lower value 0.948 | locus YGL240W, strain doc1, stronger effect = lower value 0.919 | locus YGL248W, strain PDE1, stronger effect = lower value 0.938 | locus YGR078C, strain PAC10, stronger effect = lower value 0.871 | locus YHR013C, strain ard1, stronger effect = lower value 0.951 | locus YHR027C, strain rpn1, stronger effect = lower value 0.959 | locus YHR030C, strain SLT2, stronger effect = lower value 0.939 and 0.975 | locus YHR079C, strain IRE1 (second series), stronger effect = lower value 0.937 | locus YHR079C, strain IRE1, stronger effect = lower value 0.977 | locus YHR094C, strain hxt1, stronger effect = lower value 0.954 | locus YHR129C, strain ARP1, stronger effect = lower value 0.973 | locus YHR200W, strain rpn10, stronger effect = lower value 0.925 | locus YIL066C, strain RNR3, stronger effect = lower value 0.94 | locus YIL073C, strain SPO22, stronger effect = lower value 0.864 | locus YIL125W, strain kgd1, stronger effect = lower value 0.96 | locus YIR030C, strain dcg1, stronger effect = lower value 0.941 | locus YJL092W, strain hpr5, stronger effect = lower value 0.947 | locus YJL095W, strain BCK1 (second series), stronger effect = lower value 0.935 | locus YJL115W, strain asf1, stronger effect = lower value 0.984 | locus YJL134W, strain LCB3, stronger effect = lower value 0.978 | locus YJL154C, strain vps35, stronger effect = lower value 0.96 | locus YJL166W, strain qcr8, stronger effect = lower value 0.93 | locus YJL168C, strain set2, stronger effect = lower value 0.945 | locus YJL187C, strain SWE1 (second series), stronger effect = lower value 0.942 | locus YJL187C, strain SWE1, stronger effect = lower value 0.967 | locus YJR043C, strain POL32, stronger effect = lower value 0.862 | locus YJR066W, strain TOR1, stronger effect = lower value 0.955
active: locus YAL026C, strain drs2, stronger effect = lower value 0.885 | locus YBR009C, strain hhf1, stronger effect = lower value 0.907 | locus YCL011C, strain gbp2, stronger effect = lower value 0.889 | locus YCL069W, strain vba3, stronger effect = lower value 0.904 | locus YDR137W, strain rgp1, stronger effect = lower value 0.687 | locus YDR195W, strain ref2 1.23 [resistant] | locus YDR318W, strain mcm21, stronger effect = lower value 0.895 | locus YDR392W, strain spt3, stronger effect = lower value 0.599 | locus YDR502C, strain sam2, stronger effect = lower value 0.888 | locus YER015W, strain faa2, stronger effect = lower value 0.922 | locus YER155C, strain BEM2 (second series), stronger effect = lower value 0.696 | locus YGL086W, strain mad1, stronger effect = lower value 0.923 | locus YGL253W, strain hxk2, stronger effect = lower value 0.873 | locus YGR135W, strain pre9, stronger effect = lower value 0.886 | locus YGR229C, strain SMI1, stronger effect = lower value 0.732 | locus YGR252W, strain gcn5, stronger effect = lower value 0.732 | locus YHR142W, strain chs7, stronger effect = lower value 0.857 | locus YJL129C, strain trk1, stronger effect = lower value 0.855 | locus YJL164C, strain tpk1, stronger effect = lower value 0.904
0.779 (active) and 0.987 (inactive): locus YJL095W, strain BCK1, stronger effect = lower value
